# In PubChem BioAssay (NCATS):
# Results filed as inconclusive are left out. A call without a number means that no potency is given here. Activity calls are given as the source filed them. Calls follow the shape of the dose curve; as a rule, active = well fitted curve in the direction sought with a large enough effect; inconclusive = small, poorly fitted or top-dose-only effect, or another doubt; inactive = no such curve, though single readings can be large; an effect the other way counts as inactive or inconclusive.
# What was measured:
# [1] = qHTS of pediatric cancer cell lines to identify multiple opportunities for drug repurposing: Primary screen for Rh30 cells (AID 1347107); also: series mostly up to about 46 µM; nearly all actives have a fitted effect of over 75% in size
# Outline: (§1)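 Cells (500-1,000/well) rested 5 h, then received compounds for 48 h; metabolically active cells were measured by CellTiter-Glo luminescence. Final concentrations spanned up to 46 µM (MIPE, 11-point) or 0.59 nM-46 µM (NPC, 8-point) in primary screens, 11-point in follow-ups.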
# [2] = qHTS of pediatric cancer cell lines to identify multiple opportunities for drug repurposing: Primary screen for Rh41 cells (AID 1347108); also: nearly all actives have a fitted effect of over 70% in size; also: potency is read from the fitted curve at half-maximal effect
# Outline: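 Readout: CellTiter-Glo luminescence, 48 h treatment. Controls DMSO (neutral) and bortezomib 2.3 µM final (positive). Potency and efficacy taken from primary-screen concentration-response curves.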
# [3] = qHTS of pediatric cancer cell lines to identify multiple opportunities for drug repurposing: Confirmatory screen for A673 cells (AID 1347110);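 also: cells exposed to compound for 48 h before the viability read; nearly all actives have a fitted effect of over 65% in size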; also: potency is read from the fitted curve at half-maximal effect
# Outline: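 A673 cells seeded at 500-1,000 cells/well, rested 5 h, then dosed; primary MIPE 11-point (0.78 nM to 46 µM), NPC (0.59 nM to 46 µM); confirmatory 11-point. CellTiter-Glo luminescence after 48 h.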
# [4] = qHTS of pediatric cancer cell lines to identify multiple opportunities for drug repurposing: Confirmatory screen for SK-N-MC cells (AID 1347111);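 also: cells exposed to compound for 48 h before the readout; nearly all actives have a fitted effect of over 70% in size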; also: potency is read from the fitted curve at half-maximal effect
# Outline: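 Seed 500-1,000 cells/well; rest 5 h at 37 degrees C. Pin-transfer compounds, 11-point titration. Incubate 48 h. Add CellTiter-Glo, 15 min RT, read luminescence.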
# [5] = qHTS of pediatric cancer cell lines to identify multiple opportunities for drug repurposing: Confirmatory screen for BT-12 cells (AID 1347112); also: potency is read from the fitted curve at half-maximal effect;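 also: viability read after 48 h of compound exposure; nearly all actives have a fitted effect of over 55% in size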
# Outline: as §1
# [6] = qHTS of pediatric cancer cell lines to identify multiple opportunities for drug repurposing: Confirmatory screen for DAOY cells (AID 1347114); also: nearly all actives have a fitted effect of over 65% in size; also: potency is read from the fitted curve at half-maximal effect
# Outline: (§2)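 Viability measured as metabolically active cells via CellTiter-Glo luminescence following 48 hours of compound exposure, 11-point dilutions in confirmatory testing. 500-1,000 cells/well plated 5 hours before dosing; controls were DMSO and 2.3 µM bortezomib.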
# [7] = qHTS of pediatric cancer cell lines to identify multiple opportunities for drug repurposing: Confirmatory screen for NB-EBc1 cells (AID 1347115);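 also: cells exposed to compound for 48 h before the viability read; nearly all actives have a fitted effect of over 45% in size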; also: potency is read from the fitted curve at half-maximal effect
# Outline: as §1
# [8] = qHTS of pediatric cancer cell lines to identify multiple opportunities for drug repurposing: Confirmatory screen for NB1643 cells (AID 1347109); also: nearly all actives have a fitted effect of over 45% in size; also: potency is read from the fitted curve at half-maximal effect
# Outline: as §1
# [9] = qHTS of pediatric cancer cell lines to identify multiple opportunities for drug repurposing: Confirmatory screen for SJ-GBM2 cells (AID 1347116); also: nearly all actives have a fitted effect of over 60% in size; also: potency is read from the fitted curve at half-maximal effect
# Outline: as §2
# [10] = qHTS of pediatric cancer cell lines to identify multiple opportunities for drug repurposing: Confirmatory screen for LAN-5 cells (AID 1347113); also: nearly all actives have a fitted effect of over 65% in size; also: potency is read from the fitted curve at half-maximal effect
# Outline: as §1
SMILES,Potency [1],Potency [2],Potency [3],Potency [4],Potency [5],Potency [6],Potency [7],Potency [8],Potency [9],Potency [10]
OC[C@@H](O)[C@@H](O[C@@H]1O[C@H](CO)[C@H](O)[C@H](O)[C@H]1O)[C@H](O)[C@@H](O)CO,inactive,inactive,–,–,–,–,–,–,–,–
CC(Cc1cccc(C(F)(F)F)c1)NCCOC(=O)c1ccccc1 (stereo unspecified),inactive,inactive,–,–,–,–,–,–,–,–
C[C@]12CC[C@H]3[C@@H](CCC4=CC(=O)CC[C@@]43C)[C@@H]1CC[C@@H]2C(=O)CO,inactive,inactive,–,–,–,–,–,–,–,–
CN(C)/N=N/c1nc[nH]c1C(N)=O,inactive,–,inactive,9.27 µM (active),inactive,inactive,18.5 µM (active),–,–,–
CC1(C)O[C@@H]2C[C@H]3[C@@H]4CCC5=CC(=O)CC[C@]5(C)[C@@]4(F)[C@@H](O)C[C@]3(C)[C@]2(C(=O)CCl)O1,inactive,inactive,inactive,–,inactive,inactive,inactive,inactive,inactive,–
CC(=O)OCC(=O)[C@@]1(OC(C)=O)[C@@H](C)C[C@H]2[C@@H]3C[C@H](F)C4=CC(=O)C=C[C@]4(C)[C@@]3(F)[C@@H](O)C[C@@]21C,inactive,inactive,inactive,–,inactive,–,inactive,inactive,inactive,inactive
CCCC(=O)O[C@]1(C(=O)CO)CC[C@H]2[C@@H]3CCC4=CC(=O)CC[C@]4(C)[C@H]3[C@@H](O)C[C@@]21C,inactive,inactive,inactive,inactive,inactive,inactive,inactive,inactive,inactive,–
NC(CO)(CO)CO,inactive,inactive,inactive,8.27 µM (active),inactive,inactive,inactive,inactive,inactive,–
C[n+]1c2cc(N)ccc2cc2ccc(N)cc21 (tested in a mixture with another compound),–,16.8 µM (active),5.22 µM (active),6.57 µM (active),0.928 µM (active),6.57 µM (active),–,3.29 µM (active),13.1 µM (active),3.29 µM (active)
CC(=O)Oc1ccc(C(c2ccc(OC(C)=O)cc2)c2ccccn2)cc1,inactive,inactive,–,–,inactive,inactive,inactive,inactive,inactive,inactive
CCCCC(=O)O[C@]1(C(=O)CO)CC[C@H]2[C@@H]3CCC4=CC(=O)CC[C@]4(C)[C@H]3[C@@H](O)C[C@@]21C,inactive,inactive,inactive,–,–,inactive,inactive,inactive,–,inactive
CC(=O)OCC(=O)[C@@]1(O)CC[C@H]2[C@@H]3CCC4=CC(=O)C=C[C@]4(C)[C@H]3[C@@H](O)C[C@@]21C,inactive,inactive,inactive,inactive,inactive,inactive,inactive,inactive,inactive,–
Oc1ccc(O)cc1,inactive,–,–,–,–,–,14.7 µM (active),18.5 µM (active),inactive,–
CC(=O)[C@H]1CC[C@H]2[C@@H]3C[C@H](C)C4=CC(=O)CC[C@]4(C)[C@H]3[C@@H](O)C[C@]12C,inactive,inactive,inactive,–,inactive,–,–,–,inactive,inactive
C[C@]12CCC(=O)C=C1CC[C@H]1[C@@H]3CC[C@](O)(C(=O)CO)[C@@]3(C)C[C@H](O)[C@@]12F,inactive,inactive,inactive,–,–,inactive,inactive,inactive,inactive,inactive
